# About 7,300 (2.2%) of roughly 330,000 compounds were called active.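 The calls were made as follows: active = inhibition of at least 40%; inactive = the rest.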 This excerpt belongs to a sample that is enriched for actives.
# Assay: growth inhibitors of tim10-1 mutant yeast, primary screen, luminescence, uHTS (AID 463190);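 also: mutant grown at 25 °C; 0% = DMSO wells with yeast and 100% = wells holding no yeast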
# Conditions: S. cerevisiae tim10-1 ts strain growth, BacTiter-Glo, 24 h; at 20 µM; hits give high values
row,Structure (SMILES),inhibition
1,COC(=O)C1=C(c2cc3ccccc3s2)C[C@@H]2CC[C@H]1N2C(=O)NCCO,-17% (inactive)
2,CC(=O)N(C1=NCCCS1)c1ccccc1F,3.96% (inactive)
3,COc1cccc(N2C(=O)NC(=O)/C(=C\c3ccc([N+](=O)[O-])s3)C2=O)c1,70.3% (active)
4,CNP1(NC)=Nc2nn(-c3ccccc3)c(N)c2C(c2ccccc2)=N1,-2.7% (inactive)
5,O=C1C2(Cl)C3(Cl)C4(Cl)C(Cl)(Cl)C5(Cl)C3(Cl)C1(Cl)C5(Cl)C24Cl (stereo not given),-91.8% (inactive)
6,COP(=O)(OC)C(NC(=O)c1ccc(C)cc1)C(Cl)(Cl)Cl (stereo not given),11% (inactive)
7,COc1cccc(N2C(=O)NC(=O)/C(=C\c3cn(C)c4ccccc34)C2=O)c1,13.4% (inactive)
8,O=C(COc1ccc2ccccc2c1)N1CCN(Cc2ccncc2)CC1,24.7% (inactive)
9,O=C(O)c1ccccc1NC(=O)C1C2CCC(O2)C1C(=O)O (stereo not given),-7.62% (inactive)
10,CC1C2Cn3c(nc4ccccc43)C1N(C)O2 (stereo not given),-11.3% (inactive)
11,CCCCn1c(=O)c(C(=O)Nc2ccccc2Cl)c(O)c2ccccc21,2.29% (inactive)
12,CCCCCn1c(=O)c(C(=O)Nc2c(C)n(C)n(-c3ccccc3)c2=O)c(O)c2ccccc21,45.4% (active)
13,CCNc1nc2[nH]c(=O)c3c(c2s1)OC(N)=C(C#N)C3c1cccs1 (stereo not given),-13.5% (inactive)
14,O=C(O)CCn1cc(C=C2C(=O)NC(=S)NC2=O)c(-c2cccc(Br)c2)n1,23.4% (inactive)
15,CN(C)C(=O)Oc1cc(=O)n2c3c(cccc13)CCC2,13.3% (inactive)
16,Fc1ccc(C2N3CCCN23)cc1 (stereo not given),-13.4% (inactive)
17,COc1ccc(N2C(=O)/C(=C/c3ccco3)C(=O)NC2=S)cc1,23.1% (inactive)
18,O=C(CCCn1c(=O)[nH]c2cc(Cl)ccc2c1=O)N1CCC2(CC1)OCCO2,17.3% (inactive)
19,COC(=O)C1=C(c2ccc(F)cc2OCc2ccccc2)C[C@@H]2CC[C@H]1N2C(=O)NCc1ccc2[nH]ccc2c1,9.44% (inactive)
20,CCCCCn1c(=O)c(C(=O)NCc2ccccc2)c(O)c2ccccc21,-27.8% (inactive)
21,N#CC1=C(N)Oc2c(c(=O)oc3ccccc23)C1c1ccccc1OC(=O)c1cccs1 (stereo not given),46.4% (active)
22,O=C1NC(=O)N(c2ccccc2)C(=O)/C1=C/c1ccc([N+](=O)[O-])s1,81.2% (active)
23,COc1ccc2c(c1O)-c1cccc3c1[C@@H](C2)N(C)CC3,-10% (inactive)
24,CCc1ccc(OCC(=O)N2CCN(CC(=O)Nc3ccccc3Cl)CC2)cc1,12.7% (inactive)
25,Cc1nc2ccccn2c1P(=S)(N1CCCCC1)N1CCCCC1,56.2% (active)
